Laboratory results from PubChem BioAssay (NCATS).
Records with an inconclusive call do not appear. A call without a number means that no potency is given here. Values without a mark were called inactive. Activity calls are given as the source filed them. Calls come from the whole dose curve; as a rule, active = well fitted inhibition curve with a large enough effect; inconclusive = small, poorly fitted or top-dose-only effect; inactive = no such curve, though single readings can be large or run the other way.

Key:
[1] = tested on: Zika virus NS2B-NS3 protease (unlinked complex); test: Primary screen GU Rhodamine qHTS for Zika virus inhibitors: Unlinked NS2B-NS3 protease assay (AID 1347159); note: nearly all actives have a fitted effect of over 60% in size
Method in brief: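 Buffer 10 mM Tris-HCl pH 8.0, 0.01% Tween 20. Unlinked protease 25 nM; compound preincubation 15 min, RT, protected from light. Substrate Rhod110, 1.5 microM; ~15% conversion in 15 min.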

[2] = tested on: Zika virus NS2B-NS3 protease (linked construct); test: Primary screen NINDS Rhodamine qHTS for Zika virus inhibitors (AID 1347160); note: nearly all actives have a fitted effect of over 55% in size
Method in brief: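 Aprotinin served as in-plate control. Conditions: 25 nM linked NS2B-NS3, pH 8.0 Tris buffer, titrated compounds, 15 min preincubation and 15 min reaction with 1.5 microM Rhod110 substrate at room temperature.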

SMILES	activity change, negative = inhibition [1]	activity change, negative = inhibition [2]	Potency [1]	Potency [2]
CC1(C)CC[C@]2(C(=O)O[C@@H]3O[C@H](CO[C@@H]4O[C@H](CO)[C@@H](O)[C@H](O)[C@H]4O[C@@H]4O[C@H](CO)[C@H](O)[C@H](O)[C@H]4O)[C@@H](O)[C@H](O[C@@H]4O[C@H](CO)[C@@H](O)[C@H](O)[C@H]4O)[C@H]3O)CC[C@]3(C)C(=CCC4[C@@]5(C)CC[C@H](O[C@@H]6OC[C@@H](O)[C@H](O)[C@H]6O)[C@@](C)(C(=O)O)C5CC[C@]43C)[C@@H]2C1 (stereo not given in full)	20.2% [at 19.1 µM]	-4.93% [at 10.7 µM]	–	–
C=C1C(=O)O[C@@H]2C/C(C)=C\C(=O)/C=C(\C)[C@@H](OC(=O)/C(C)=C\C)[C@H](O)[C@@H]12	–	–	inactive	inactive
CC(C)(O)CC(CO)NC(=O)CC(O)CC(=O)Cc1ccccc1 (stereo not given)	–	–	inactive	inactive
C[C@@H]1O[C@@H](O[C@H]2[C@H](OC(=O)[C@]34CCC(C)(C)C[C@H]3C3=CCC5[C@@]6(C)C[C@H](O)[C@H](O[C@@H]7O[C@H](CO)[C@@H](O[C@H]8OC[C@](O)(CO)[C@H]8O)[C@H](O)[C@H]7O)[C@@](C)(CO)C6[C@H](O)C[C@@]5(C)[C@]3(C)C[C@H]4O)OC[C@H](O)[C@@H]2O)[C@H](O)[C@H](O)[C@H]1O[C@@H]1OC[C@@H](O)[C@H](O[C@@H]2OC[C@](O)(CO)[C@H]2O)[C@H]1O (stereo not given in full)	20.8% [at 19.1 µM]	33.3% [at 10.7 µM]	–	–
CC(C)Oc1ccc(C(=O)NC(CNC(=O)CN(C)C)Cc2ccc(-c3cn4cccc(C(C)O)c4n3)cc2)cc1Cl (stereo not given)	–	–	inactive	inactive
